We go through 47 compounds from PubChem BioAssay AID1851 (National Center for Advancing Translational Sciences (NCATS), 2009).

The campaign covered roughly 16,000 compounds. About 5,800 (36%) were called active. Roughly 23% stayed inconclusive and do not appear here. The list shows a part of the results. A number with no mark means an inactive call. Calls come from the whole dose curve; as a rule, active = well fitted curve in the direction sought with a large enough effect; inconclusive = small, poorly fitted or top-dose-only effect, or effect the other way; inactive = no such curve, though single readings can be large or run the other way.
% is set by controls: 0 for no effect and ±100 for the full control effect.

The target in the test is Cytochrome P450 2C19 (Homo sapiens) (UniProt P33261). Briefly: Cytochrome panel assay with activity outcomes. Conditions: recombinant CYP, pro-luciferin dealkylation, luminescence, p450-cyp2c19; series mostly up to 57.1 µM; activity, negative = inhibition: at the top concentration.
Sequence of Cytochrome P450 2C19 (Homo sapiens) (P33261 whole entry, looked up): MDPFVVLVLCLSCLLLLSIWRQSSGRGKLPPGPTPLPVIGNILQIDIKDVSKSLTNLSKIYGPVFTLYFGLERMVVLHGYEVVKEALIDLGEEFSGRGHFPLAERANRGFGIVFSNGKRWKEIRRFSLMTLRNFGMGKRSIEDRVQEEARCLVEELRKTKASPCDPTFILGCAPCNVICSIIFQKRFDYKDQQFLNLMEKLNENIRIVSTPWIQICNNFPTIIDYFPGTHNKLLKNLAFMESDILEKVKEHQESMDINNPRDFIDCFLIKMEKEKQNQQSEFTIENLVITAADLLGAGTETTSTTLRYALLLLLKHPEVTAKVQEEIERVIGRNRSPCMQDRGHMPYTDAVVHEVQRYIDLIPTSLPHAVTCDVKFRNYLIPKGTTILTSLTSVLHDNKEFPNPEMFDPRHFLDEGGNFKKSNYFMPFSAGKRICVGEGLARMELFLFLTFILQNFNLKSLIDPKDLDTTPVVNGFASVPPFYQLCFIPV
One may read the AC50 as the midpoint of the concentration-response curve, whichever way the signal moves. On to `CCOP(=O)(OCC)C(NC(=O)C(Cl)Cl)C(Cl)(Cl)Cl` (configuration not stated), for which the AC50 is 10 µM (active).

For the compound `CN1CCCC2(CCN(C(=O)c3ccncc3)CC2)C1`, the “activity, negative = inhibition” value was -44.1%.

Take `CN(C)Cc1c[nH]c2ccccc12`: the “activity, negative = inhibition” value was -31.4% [at 25.6 µM].

For the compound `O=C(c1ccccc1)[C@H]1[C@H](c2ccccc2[N+](=O)[O-])N1C1CCCCC1` (some centres not stated), the activity, negative = inhibition was -82.8% [at 11.4 µM].

With `O=C1Nc2ccc(I)cc2/C1=C/c1cc(Br)c(O)c(Br)c1`, the AC50 result was “inactive”.

Regarding `C[N+]1(C)CCO[C@](O)(c2ccc(-c3ccc([C@]4(O)C[N+](C)(C)CCO4)cc3)cc2)C1`, the “activity, negative = inhibition” value is 23.6% [at 25.6 µM].

Regarding `CCN1C[C@]2(COC)CC[C@H](O)[C@@]34[C@@H]5C[C@H]6[C@@H](OC)[C@H]5[C@](O)(C[C@@H]6OC)[C@@](O)([C@@H](OC)[C@H]23)[C@@H]14`, the “activity, negative = inhibition” value is 33.2% [at 25.6 µM].

For the compound `O=C(O)CCCc1ccc(N(CCCl)CCCl)cc1`, the activity, negative = inhibition is -15% [at 25.6 µM].

With `NO`, the “activity, negative = inhibition” value is 2.63%.

In the case of `CN(CCC(=O)O)C1=Nc2ccc(Cl)cc2C(c2ccccc2)=[N+]([O-])C1`, the activity, negative = inhibition is -1.35% [at 11.4 µM].

Take `C[N+](C)(C)CCCCCCCCCC[N+](C)(C)C`: the “activity, negative = inhibition” value was 4.81% [at 25.6 µM].

`C[C@@]12CC[C@@H]3[C@@H](CC[C@H]4C[C@@H](O)CC[C@]43C)[C@H]1CC[C@@H]2c1cc(C(F)(F)F)n[nH]1`: the concentration at half-maximal activity (AC50) was 2.51 µM (active).

For the compound `c1csc(CN2CC3(CCNCC3)C2)n1`, the “activity, negative = inhibition” value is -22.8%.

For `Cc1cc(C(C)(C)C)cc(C)c1CC1=NCCN1`, the “activity, negative = inhibition” value was -13.7%.

On to `CN=C(NC#N)NCCSCc1nc[nH]c1C`, for which the concentration at half-maximal activity (AC50) was 31.6 µM (active).

Consider `Cn1c(=O)c2[nH]cnc2n(C)c1=O`, for which the “activity, negative = inhibition” value is 24.9%.

`O[C@@H](c1cc(-c2ccccc2)nc2c1ccc1ccccc12)[C@@H]1CCCCN1`: the activity, negative = inhibition is -42.2% [at 11.4 µM].

For `CN(C)C(=O)Oc1ccc[n+](C)c1`, the “activity, negative = inhibition” value is 73.3%.

Regarding `CCS(=O)(=O)Nc1cccc(C(=C2CCCCC2)c2cnc[nH]2)c1`, the half-maximal activity concentration (AC50) is 0.00794 µM (active).

Turning to `C=CCN1C(=O)NC(=O)/C(=C/c2cccn2C)C1=O`, the “activity, negative = inhibition” value was -26.7%.

For `O=C(NCCN1CCN(C(=O)C(c2ccccc2)c2ccccc2)CC1)C(=O)Nc1ccccc1`, the AC50 was 25.1 µM (active).

For `O=C(O)CN1CCN(CC(=O)O)CC(=O)[O][Hg][O]C(=O)C1`, the concentration at half-maximal activity (AC50) was 0.794 µM (active).

For `O=C1NCN(c2ccccc2)C12CCN(CCCOc1ccc(F)cc1)CC2`, the AC50 entry is “inactive”.

For the compound `O=C(Nc1ccc(Cl)cc1)Nc1nccs1`, the concentration at half-maximal activity (AC50) was 25.1 µM (active).

With `COc1cc([C@H]2c3cc4c(cc3[C@@H](O)[C@@H]3COC(=O)[C@H]23)OCO4)cc(OC)c1OC`, the AC50 was 10 µM (active).

For the compound `COc1ccc2c(c[n+](C)c3c4cc5c(cc4ccc23)OCO5)c1OC`, the concentration at half-maximal activity (AC50) is 10 µM (active).

As to `CCN1C[C@]2(C)CC[C@@H](O)[C@]34[C@@H]5CC6[C@@H](OC)C[C@@](O)([C@H]5[C@@H]6O)[C@@H](C[C@@H]23)[C@H]14`, the “activity, negative = inhibition” value is 21.5%.

On to `[N-]=[N+]=CC(=O)CC[C@H](N)C(=O)O`, for which the activity, negative = inhibition is 0.0153% [at 11.4 µM].

Turning to `CN1[C@H]2CC(=O)C[C@@H]1[C@@H](O)C2`, the “activity, negative = inhibition” value was 8.15% [at 25.6 µM].

On to `COC(=O)Nc1nc2ccc(C(=O)c3cccs3)cc2[nH]1`, for which the “activity, negative = inhibition” value was -1.51%.

As to `COc1cccc2c1[C@H](CO)N1[C@H](C#N)[C@@H]3C[C@H](C(=O)O)[C@@H]([C@@H]1C2)N3C`, the activity, negative = inhibition is 11.2% [at 11.4 µM].

Consider `C[C@@]12CC[C@H]3[C@@H](CC[C@@H]4C[C@H]5S[C@H]5C[C@]43C)[C@H]1CC[C@H]2O`, for which the concentration at half-maximal activity (AC50) was 0.0631 µM (active).

For the compound `CC[C@@]1(c2ccc(N)cc2)CCC(=O)NC1=O`, the AC50 result was “inactive”.

For `CS(=O)(=O)N1CCCC(C(=O)N2CCC3(CC2)OCCO3)C1` (configuration not stated), the AC50 is 10 µM (active).

Turning to `C[C@@]12CC[C@@H]3c4ccc(O)cc4CC[C@H]3[C@H]1CC[C@H]2O`, the “activity, negative = inhibition” value is -29.4% [at 25.6 µM].

In the case of `COC(=O)[C@H]1[C@H](c2ccccc2)C(=O)[C@@]2(O)c3ccccc3O[C@@]12c1ccccc1`, the activity, negative = inhibition is -15.7% [at 11.4 µM].

For `CCCN(C/C=C\I)[C@@H]1CCc2ccc(O)cc2C1`, the AC50 was 1 µM (active).

As for `C=C1[C@@H]2CC[C@H]3[C@@]4(C)C[C@@H](O[C@@H]5O[C@H](CO)[C@H](OS(=O)(=O)O)[C@@H](OS(=O)(=O)O)[C@@H]5OC(=O)CC(C)C)C[C@@H](C(=O)O)[C@H]4CC[C@@]3(C2)[C@H]1O`, the activity, negative = inhibition is 24.2% [at 25.6 µM].

Take `CCCN1CCC[C@H](c2cccc(C#N)c2)C1`: the “activity, negative = inhibition” value is 20.2%.

Take `C=C[C@@H]1CN2CC[C@H]1C[C@H]2[C@H](O)c1ccnc2ccccc12`: the activity, negative = inhibition was 44.5% [at 11.4 µM].

As for `C/C(=N\OC(=O)NC(C)C)c1sc(-c2ccccc2)nc1C`, the concentration at half-maximal activity (AC50) is 10 µM (active).

Take `C[C@]12CC[C@H](O)C[C@@H]1CC[C@H]1[C@H]2CC[C@]2(C)[C@H](C(=O)CO)CC[C@@H]12`: the “activity, negative = inhibition” value was -19.9%.

In the case of `c1csc(CN2CCC3(CCNCC3)CC2)n1`, the “activity, negative = inhibition” value was 43.8%.

For the compound `CS(=O)(=O)Nc1ccc(Cc2noc(-c3ccc4[nH]cc(CCN)c4c3)n2)cc1`, the AC50 is 15.8 µM (active).

For the compound `NC(=O)c1cc(N2CC2)c([N+](=O)[O-])cc1[N+](=O)[O-]`, the “activity, negative = inhibition” value is -21%.

Regarding `CCN(CC)CCO[C@H]1CC[C@@]2(C)C(=CC[C@@H]3[C@H]2CC[C@]2(C)C(=O)CC[C@H]32)C1`, the AC50 result is “inactive”.

As to `CN1CCc2cc3c(cc2[C@@H]1[C@@H]1OC(=O)c2c1ccc1c2OCO1)OCO3`, the AC50 was 0.0501 µM (active).
